In PubChem BioAssay (NCATS):
Inconclusive results are not listed. Unmarked numbers belong to inactive results. Active and inactive are the calls of the source. The call rests on the fitted dose curve; in most records, active means well fitted inhibition curve with a large enough effect; inconclusive means small, poorly fitted or top-dose-only effect; inactive means flat fitted curve, though single readings scatter.

target: Calcium and integrin-binding protein 1 (Homo sapiens) (UniProt Q99828); test: Primary qHTS for Identification of Calcium Integrin Binding Protein 1 (CIB1) Competitor (AID 1508620); conditions: CIB1-GST / FITC-alphaIIb peptide fluorescence polarization; series mostly up to 57.7 µM; activity change, negative = inhibition: at the top concentration; further: top concentration of the series differs between compounds
Outline: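 Fluorescence polarization competition: GST-tagged CIB1 (1 uM final) preincubated with compound 15 min at room temperature, then FITC-labelled alphaIIb peptide (100 nM final) added. After 15 min at room temperature, polarization read at Ex 480/Em 540.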
On the % scale 0 is the no-effect control and ±100 the full control effect.

Sequence of Calcium and integrin-binding protein 1 (Homo sapiens) (Q99828 whole entry, looked up): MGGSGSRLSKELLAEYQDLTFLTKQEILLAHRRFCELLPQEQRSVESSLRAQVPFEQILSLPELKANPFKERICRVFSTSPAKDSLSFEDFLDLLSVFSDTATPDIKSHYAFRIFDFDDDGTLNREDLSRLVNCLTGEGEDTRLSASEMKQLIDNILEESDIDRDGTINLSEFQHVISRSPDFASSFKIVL

SMILES | activity change, negative = inhibition | Potency
Nc1nc(F)nc2c1ncn2[C@@H]1O[C@H](COP(=O)(O)O)[C@@H](O)[C@H]1O | -0.522% | –
O=c1cc(-c2ccccc2)oc2cc(O)cc(O)c12 | -4.96% | –
Cn1cc(C=C2C(=O)Nc3cccnc32)c2ccccc21 | 18.6% | –
CO[C@H]1C[C@@H]2CC[C@@H](C)[C@@](O)(O2)C(=O)C(=O)N2CCCC[C@@H]2C(=O)O[C@H]([C@H](C)C[C@@H]2CC[C@H](OC(=O)C(C)(CO)CO)[C@H](OC)C2)CC(=O)[C@H](C)C=C(C)[C@@H](O)[C@@H](OC)C(=O)[C@H](C)C[C@H](C)C=CC=CC=C1C | 0.887% | –
COc1ccc(Cc2ccc(NC(N)=O)cc2)cc1-c1cccc(Cl)c1 | 1.32% [at 114 µM] | –
Oc1ccc(C2CCN(c3ccnc4ccccc34)CC2)cc1O | -4.54% | –
O=C1NC(=O)C(=Cc2ccc3nccnc3c2)S1 | -9.4% [at 30.2 µM] | –
CC(=Cc1ccccc1)C=C1SC(=S)N(CC(=O)O)C1=O | -5.35% | –
C=C1C(=O)OC2C=C(C)CCC=C(C)CCC12 (configuration not stated) | -4.8% | –
Oc1ccc(C2=Cc3ccc(O)cc3OC2)cc1 | -5.98% | –
O=C(O)c1ccc(-c2cc3cccnc3c(-c3ccc4nonc4c3)n2)cc1 | 2.15% | –
COC(=O)N[C@H](C(=O)N1CCC[C@@H]1c1ncc(-c2ccc(-c3ccc(-c4cnc([C@@H]5CCCN5C(=O)[C@@H](NC(=O)OC)C(C)C)[nH]4)cc3)cc2)[nH]1)C(C)C | -8.97% | –
CC[C@H]1OC(=O)[C@H](C)[C@@H](O[C@H]2C[C@@](C)(OC)[C@@H](O)[C@H](C)O2)[C@H](C)[C@@H](O[C@@H]2O[C@H](C)C[C@H](N(C)C)[C@@H]2O)[C@](C)(O)C[C@@H](C)CN(C)[C@H](C)[C@@H](O)[C@]1(C)O | -6.08% | –
CNC(=O)c1ccccc1Sc1ccc2c(C=Cc3ccccn3)n[nH]c2c1 | -3.53% | –
CO[C@H]1C[C@@H]2CC[C@@H](C)[C@@](O)(O2)C(=O)C(=O)N2CCCC[C@@H]2C(=O)O[C@H]([C@H](C)C[C@@H]2CC[C@H](OP(C)(C)=O)[C@H](OC)C2)CC(=O)[C@H](C)C=C(C)[C@@H](O)[C@@H](OC)C(=O)[C@H](C)C[C@H](C)C=CC=CC=C1C | -1.96% | –
CC[C@]1(O)C[C@@H]2CN(CCc3c([nH]c4ccccc34)[C@@](C(=O)OC)(c3cc4c(cc3OC)N(C=O)[C@@H]3C45CCN4CC=C[C@](CC)([C@H]45)[C@@H](OC(C)=O)[C@]3(O)C(=O)OC)C2)C1 (some centres not stated) | 0.969% | –
Nc1ncnc2c1ncn2[C@@H]1O[C@@H](CO)[C@H](O)[C@H]1O | 3.34% | –
CO[C@H]1C[C@@H]2CC[C@@H](C)[C@@](O)(O2)C(=O)C(=O)N2CCCC[C@@H]2C(=O)O[C@H]([C@H](C)C[C@@H]2CC[C@H](OCCO)[C@H](OC)C2)CC(=O)[C@H](C)C=C(C)[C@@H](O)[C@@H](OC)C(=O)[C@H](C)C[C@H](C)C=CC=CC=C1C | -5.2% | –
O=C1NC(=O)C(=Cc2ccc(-c3ccc(F)cc3)o2)S1 | -5.68% | –

SMILES | activity change, negative = inhibition | Potency
CCC(=O)NC[C@H](Cc1ccc(OCCc2nc(-c3ccccc3)oc2C)cc1)NC(C)=CC(=O)c1ccc(C(F)(F)F)cc1 | -4.1% | –
CCC(CC)[C@H](NC(C)=O)[C@@H]1[C@H](O)[C@@H](C(=O)O)C[C@@H]1N=C(N)N | 5.14% | –
O=C1c2ccccc2-[n+]2ccc3c([nH]c4ccccc43)c21 | -17.7% | –
COC(=O)C1=CO[C@@H](O)[C@@H]2C(CO)=CC[C@@H]12 | 2.27% | –
COc1cc(Nc2ncc(F)c(Nc3ccc4c(n3)NC(=O)C(C)(C)O4)n2)cc(OC)c1OC | – | inactive
O=c1cc(CN2CCOCC2)occ1OCCCCCSc1ccnc2cc(C(F)(F)F)ccc12 | -6.41% | –
O=c1ccn([C@@H]2O[C@H](CO)[C@H](O)[C@H]2O)c(=O)[nH]1 | 1.15% | –
C=CCc1ccc(O)c(-c2ccc(O)c(CC=C)c2)c1 | 0.999% | –
CN(C)Cc1cccc(N=C(c2ccccc2)c2c(O)[nH]c3cc(C(=O)N(C)C)ccc23)c1 | 1.95% | –
CC1(C)CCC[C@@]2(C)[C@@H]1CC[C@@]1(C)OC(=O)C[C@H]21 | -5.24% | –
COc1cc2nc(-c3ccc(N4CCN(C)CC4)cc3)nc(NCCN3CCOCC3)c2cc1OC | -0.205% [at 114 µM] | –
OC[C@H]1O[C@@H](n2cnc3c2NC=NC[C@@H]3O)C[C@H]1O | -5.68% | –
Nc1ncnc2c1ncn2[C@@H]1O[C@H](CO)C[C@@H]1O | 0.717% | –
OC[C@H]1O[C@@H](Oc2cc(O)cc(C=Cc3ccc(O)cc3)c2)[C@H](O)[C@@H](O)[C@H]1O | 6.74% | –
CC[C@H]1OC(=O)[C@H](C)C(=O)[C@H](C)[C@@H](O[C@H]2O[C@H](C)C[C@H](N(C)C)[C@@H]2O)[C@](C)(OC)C[C@@H](C)C(=O)[C@H](C)[C@H]2N(CCCCn3cnc(-c4cccnc4)c3)C(=O)O[C@]12C | -1.36% | –
COc1ccc(C2Sc3ccccc3N(CCN(C)C)C(=O)C2OC(C)=O)cc1 (configuration not stated) | – | inactive
NC(=O)c1cccc2[nH]c(-c3ccc([C@H]4CCCN4)cc3F)nc12 | 1.92% [at 114 µM] | –
Cc1c[nH]c(C=C2C(=O)Nc3ccccc32)c1CCC(=O)O | 9.33% | –
